# From PubChem BioAssay
# Calls of active or inactive are those of the source.
# Assay: cell viability in Huh7 cells, primary screen, cytotoxicity control for HCV replication inhibitor project, CellTiter-Glo luminescence, basal, 48 h (AID 1143);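 also: Huh7 hepatoma cells carrying a hepatitis C replication reporter with no stimulus; test concentration not given here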
# Conditions: Huh7 HCV replicon, higher = more signal, called active from +8 up or from −8 down
row,SMILES,z-score
1,CO[C@H]1COC(=O)[C@@H](Cc2ccccc2)NC(=O)[C@@H](C)COC(=O)CCC[C@@H]1C,-0.382 (inactive)
2,CCOC(=O)[C@H](CC(C)C)NC(=O)CCC1CC(OC(=O)NCCc2ccc(F)cc2)CC2(CCCC(COC(=O)NCCc3ccccc3OC)O2)O1 (some centres not stated),-0.451 (inactive)
3,CCc1cc2c(nc1CC)CCN(CCC(C)=NO[C@H](C)c1cn([C@H](CO)Cc3ccccc3)nn1)C2,-0.225 (inactive)
4,CO[C@H]1COC(=O)CC=C[C@@H](C)[C@H](NS(=O)(=O)c2ccc(C)cc2)COC(=O)CCC[C@@H]1C,-0.279 (inactive)
5,C=Cc1ccc([C@H]2N[C@H](C(=O)O)CC[C@@H]2C)cc1,0.369 (inactive)
6,CO[C@H]1COC(=O)[C@@H](C)COC(=O)[C@H](COCc2ccccc2)NC(=O)CC=C[C@H]1C,0.27 (inactive)
7,CCOC(=O)[C@H](CC(C)C)NC(=O)CCC1CC(OC(=O)NCc2cccc3ccccc23)CC2(CCCC(COC(=O)NCCC(C)C)O2)O1 (some centres not stated),-2.6 (inactive)
8,CO[C@H]1COC(=O)CC=C[C@@H](C)[C@H](OC)COC(=O)[C@@H]2CCCN2C(=O)CC=C[C@@H]1C,0.192 (inactive)
9,O=C1[C@H]2[C@H]3[C@H](O)[C@H](O)CC(=NOCc4ccccc4)[C@H]3CC[C@H]2C(=O)N1Cc1ccc2c(c1)OCO2,-1.96 (inactive)
10,Cc1ccc(S(=O)(=O)NC(CCc2ccccc2)CC(=O)C(C)(C)C)cc1 (configuration not stated),-0.482 (inactive)
11,O=C1C=C[C@@H](O)[C@@H]2[C@@H]3C(=O)N(C[C@@H]4CCCO4)C(=O)[C@@H]3CC[C@@H]12,-0.228 (inactive)
12,CC(C)=CCCC(C)=CCON=C1C[C@@H](O)[C@@H](O)[C@@H]2[C@@H]3C(=O)N(Cc4ccccc4)C(=O)[C@@H]3CC[C@@H]12,0.18 (inactive)
13,CCOC(=O)[C@H](CC(C)C)NC(=O)CCC1CC(OC(=O)NCCc2ccc(F)cc2)CC2(CCCC(COC(=O)NCCc3ccc(Cl)cc3)O2)O1 (some centres not stated),-1.54 (inactive)
14,CC(=O)Nc1ccc([C@@H]2N[C@H](C(=O)O)CC[C@H]2C)cc1,0.138 (inactive)
15,CCOC(=O)NN=C1C[C@@H](O)[C@@H](O)[C@@H]2[C@@H]3C(=O)N(c4cccc(Oc5ccccc5)c4)C(=O)[C@@H]3CC[C@H]12,-1.16 (inactive)
16,Cc1ccc(S(=O)(=O)N[C@H]2COC(=O)CC=C[C@H](C)[C@@H](NS(=O)(=O)c3ccc(C)cc3)COC(=O)CC=C[C@@H]2C)cc1,-0.591 (inactive)
17,CC1O[C@H]2C3=C(C(=O)[C@@H]4O[C@@H]4[C@H]3O)[C@@H]1C1[C@@H](C)OC=C3[C@H](O)C4O[C@@H]4C(=NOCc4ccccc4)[C@]312 (some centres not stated),-3.64 (inactive)
18,C[C@@H](c1ccccc1)N1C(=O)[C@H]2[C@H]3[C@H](O)[C@H](O)CC(=NO[C@@H]4O[C@H](CO)[C@@H](O)[C@H](O)[C@H]4O)[C@@H]3CC[C@H]2C1=O,0.401 (inactive)
19,CON=C(C)CCC(=O)OC[C@H]1O[C@H](c2ccccc2)C=C[C@@H]1Oc1ccc(OC)cc1,-0.539 (inactive)

row,SMILES,z-score
1,COC(=O)[C@H](C)NC(=O)CCC1CC(OC(=O)NCc2ccc3c(c2)OCO3)CC2(CCCC(COC(=O)NCC(c3ccccc3)c3ccccc3)O2)O1 (some centres not stated),-4.67 (inactive)
2,COC(=O)[C@H](C)NC(=O)CCC1CC(OC(=O)NCCc2ccc(F)cc2)CC2(CCCC(COC(=O)NCCC(C)C)O2)O1 (some centres not stated),-0.872 (inactive)
3,O=C1[C@H]2[C@H]3[C@H](O)[C@H](O)CC(=NOCc4ccccc4)[C@@H]3CC[C@H]2C(=O)N1c1ccc(F)cc1F,-1.69 (inactive)
4,CC(C)=CCCC(C)=CCON=C1C[C@@H](O)[C@@H](O)[C@@H]2[C@@H]3C(=O)N(C4CCCCC4)C(=O)[C@@H]3CC[C@@H]12,-0.592 (inactive)
5,CC(C)CON=C1C[C@@H](O)[C@@H](O)[C@@H]2[C@@H]3C(=O)N(Cc4ccc5c(c4)OCO5)C(=O)[C@@H]3CC[C@H]12,-0.365 (inactive)
6,CCOC(=O)[C@H](Cc1ccccc1)NC(=O)CCC1CC(OC(=O)NCc2ccc3c(c2)OCO3)CC2(CCCC(COC(=O)NCCc3ccccc3OC)O2)O1 (some centres not stated),-0.415 (inactive)
7,Cc1cc2c(c(=O)o1)[C@@H](O)[C@H]1O[C@H]1C2=O,0.773 (inactive)
8,CC(=O)O[C@H]1C2=CO[C@H](C)[C@H]3[C@H]4C5=C([C@H](O)[C@H]6O[C@H]6C5=O)[C@H](OC4C)[C@@]23C(=O)[C@@H]2O[C@@H]21 (some centres not stated),-6.34 (inactive)
9,CCOC(=O)[C@H](Cc1ccccc1)NC(=O)CCC1CC(OC(=O)NCc2cccc3ccccc23)CC2(CCCC(COC(=O)NCc3ccccc3)O2)O1 (some centres not stated),-5.15 (inactive)
10,CO[C@@H]1COC(=O)[C@@H](C)COC(=O)[C@@H](C)NC(=O)CC=C[C@@H]1C,-4.69 (inactive)
11,CCOC(=O)[C@H](Cc1ccccc1)NC(=O)CCC1CC(OC(=O)NCc2ccc3c(c2)OCO3)CC2(CCCC(COC(=O)NCCC(C)C)O2)O1 (some centres not stated),-1.05 (inactive)
12,COc1ccc(COC(=O)NN=C2C[C@@H](O)[C@@H](O)[C@@H]3[C@@H]4C(=O)N(C5CCCCC5)C(=O)[C@@H]4CC[C@H]23)cc1,-0.146 (inactive)
13,CCC1=NOC(CCC2CC(OC(=O)NCc3cccc4c3OCO4)CC3(CCCC(COC(=O)NCCc4ccccc4OC)O3)O2)C1 (configuration not stated),-0.491 (inactive)
14,COC(=O)CC=C[C@@H](C)[C@@H](C=NO[C@@H]1O[C@H](COC(C)=O)[C@@H](OC(C)=O)[C@H](OC(C)=O)[C@H]1OC(C)=O)NS(=O)(=O)c1ccc(C)cc1,0.0322 (inactive)
15,CCOC(=O)[C@H](CC(C)C)NC(=O)CCC1CC(OC(=O)NCc2ccc3c(c2)OCO3)CC2(CCCC(COC(=O)NCCCN3CCCC3=O)O2)O1 (some centres not stated),-0.255 (inactive)
16,O=C1C2=CC[C@H]3C(=O)N(c4cccc(Oc5ccccc5)c4)C(=O)[C@H]3[C@H]2[C@H](O)[C@@H]2O[C@H]12,-6.01 (inactive)
17,COC(=O)[C@H](C)NC(=O)CCC1CC(OC(=O)NCc2ccc3c(c2)OCO3)CC2(CCCC(COC(=O)NCc3cccc(C(F)(F)F)c3)O2)O1 (some centres not stated),-0.109 (inactive)
18,CO[C@H]1COC(=O)CC=C[C@H](C)[C@@H](OC)COC(=O)[C@@H](C)NC(=O)CC=C[C@@H]1C,-1.42 (inactive)
